# Sampled rows, rich in hits. Any-hit rate of the full collection: about 2.8%.
# ATXN viability – reduces viability in counter-screen for ATXN expression inhibitors | S2 cells (HEK-293 line with an ATXN2-luciferase reporter) viability, CellTiter-Fluor protease fluorescence, 24 h | 0.49% of 400,000 active | Potency, µM (doses to about 56.7 µM), usual class: cytotoxic; further: nearly all actives have a fitted effect of over 40% in size
# HepG2 tox – kills HepG2 cells in TGF-b inhibitor counter-screen; HepG2 CAGA-GFP viability, ATP luminescence, 18 h; Potency, µM (titrated, usually from 46.1 µM), inactives show at the highest dose activity change, negative = cytotoxicity, usual class: cytotoxic; 0.76% of 410,000 active; AID 588856
#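 CellTiter-Glo luminescence gave cytotoxicity after 18 hours at 37 degrees C. The cells were HepG2 CAGA-GFP in 1% FBS DMEM, stimulated with 500 pg/mL TGF-beta after compound addition. %Activity was normalised to no-cell wells (complete cell-killing) and DMSO (no toxicity), and curves were fitted and classified.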
# HTT aggregate – inhibitors of mutant huntingtin aggregate formation in PC12 cells; 1.1% of 220,000 active; PC12 HttQ103-GFP aggregates, Acumen cytometry, 40 h; Potency, µM (top dose mostly 46.1 µM), for the others: at the top dose activity change, negative = inhibition, actives largely listed as inhibitors; further: on the % scale 0 is the no-effect control and ±100 the full control effect; nearly all actives have a fitted effect of over 60% in size
#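 Aggregates are detected as GFP objects 1–25 µm with signal 6 STDEV over background in lysates of induced PC12 cells. These carry Huntingtin exon 1 with 103 glutamines fused to GFP under an ecdysone promoter; compounds titrated.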
# HTT cytoprotect – cytoprotection in Huntington HTT-Q103 PC12 cell model; PC12 HTT-Q103 induced, cytoprotection, ATP luminescence, 40 h; AID 1471; 0.14% of 230,000 active; Potency, µM (highest dose often 56.4 µM), for inactives: cytoprotection (ATP increase), most hits filed as activators; further: % of control where 0% means no effect; nearly all actives have a fitted effect of over 45% in size
#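 Stable PC12 Q103-GFP cells in serum-supplemented, phenol red-free DMEM; induction by tebufenozide at 100 nM final; compound dose series; cell viability quantified luminescently from ATP.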
# ATXN2 expr inh – inhibitors of ATXN2 expression. HEK-293 ATXN2-luciferase reporter, luminescence, 24 h. Potency, µM (top dose mostly 57 µM), without a hit: at the top dose activity change, negative = inhibition, actives largely listed as inhibitors. 0.72% of 360,000 active. AID 1745845; further: on the % scale 0 is the no-effect control and ±100 the full control effect; nearly all actives have a fitted effect of over 55% in size
#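 qHTS (up to 57 uM final) was run with 24 h compound exposure of reporter cells at 37 °C. Each well was multiplexed: SteadyGlo luminescence measured ATXN2-luciferase expression after a fluorogenic Gly-Phe-AFC viability readout (25 uM final).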
# TGFb SMAD3 inh – TGF-b pathway inhibition; HepG2 CAGA-GFP TGF-b/SMAD3 reporter, GFP fluorescence, 18 h; TGF-beta stimulated, 500 pg/mL final; Potency, µM (titrated, usually from 46.1 µM), without a hit: at the top dose activity, negative = inhibition, usual class: inhibitors; 1.2% of 410,000 active; further: on the % scale 0 is the no-effect control and ±100 the full control effect; nearly all actives have a fitted effect of over 65% in size
#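 GFP signal (ex488/em500-530) from TGF-beta-stimulated HEPG2 CAGA-GFP cells, 500 pg/mL final, 18 h at 37 degrees C in DMEM plus 1% FBS, normalized to unstimulated and DMSO-stimulated controls.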
# The depositor's hits bear a star; i = inactive; u = inconclusive; x = not tested or not shown; ! = not confirmed by another sample; [ ] = remark or other dose. The call rests on the fitted dose curve; in most records, active means well fitted curve in the direction sought with a large enough effect; inconclusive means small, poorly fitted or top-dose-only effect, or another doubt; inactive means no such curve, though single readings can be large; an effect the other way counts as inactive or inconclusive. Potency means the concentration at half of the fitted maximal effect.
SMILES,ATXN viability,HepG2 tox,HTT aggregate,HTT cytoprotect,ATXN2 expr inh,TGFb SMAD3 inh
COc1cccc(-c2nc(CS(=O)(=O)CC(=O)N3CCN(c4ccccc4)CC3)c(C)o2)c1,x,-12%,x,x,x,11µM*
CNC(=O)C1(C)C=CCN1C(=O)OC (stereo unspecified),x,x,x,-6%,x,x
N#C/C(=C\c1ccc([N+](=O)[O-])cc1)c1ccccn1,i,-28%,u,-70%,61%,5%
c1ccc2c(c1)CCC[C@H]2C1=NCCN1,x,x,x,14%[1.9 µM],x,x
C=CCC[C@H](Cc1ccc(F)cc1)C(=O)OC[C@@H](Cc1c[nH]c2ccccc12)NC(=O)[C@@H](CC=C)CC(=O)N[C@@H](CO)Cc1ccccc1,13µM*,-56%,x,x,u,10µM*
Nc1nc(Cl)nc2c1ncn2C1CC(O)C(CO)O1 (stereo unspecified),i,-56%,x,x,1.8µM*,u
CC(NC(=O)c1cc(-c2ccc(O)cc2)on1)c1ccccc1 (stereo unspecified),x,x,x,-20%,x,x
CCc1ccc2[nH]c(=O)c(CN(Cc3cccs3)Cc3nnnn3Cc3ccccc3)cc2c1,x,-3%,x,x,x,u
O=C(CNC(=O)c1ccccc1)N/N=C/c1cc(Br)ccc1O,i,-42%,3.2µM*,x,28µM*,-3%
CC1=C(CC[C@H](C)CO)O[C@@H]2C[C@@H]3[C@H]4CC[C@H]5C[C@@H](O)CC[C@]5(C)[C@@H]4CC(=O)[C@@]3(C)[C@@H]12,x,x,x,-14%[10 µM],x,x
CC(=O)c1ccc(NC(=O)c2cn(-c3ccccc3)nc2-c2ccncc2)cc1,u,-14%,14%,-10%[10 µM],1%,-12%
COCCCOc1cc(NCc2ccccc2)c2ncn(C(C)C)c2c1,i,-2%,x,x,-3%,7%
C=C1CC[C@@H](O)C/C1=C/C=C1\CCC[C@]2(C)[C@@H]1CC[C@H]2[C@@H](C)CCCC(C)C,x,x,x,-39%,x,x
Cc1cc(C(=O)N2CCOc3ccc(CN4CCC(Oc5cccnc5)CC4)cc3C2)c(C)o1,i,x,x,x,x,x
Nc1c(Br)cc(C=O)cc1Br,x,-5%,x,x,x,4%
O=C(CCn1cnc2ccccc21)N/N=C/c1ccccc1O,i,-34%,10µM*,-30%[10 µM],u,-13%
O=c1c2ccccc2nc(N2CCN(c3cccc(Cl)c3)CC2)n1-c1ccccc1,x,-47%,x,x,x,7.1µM*
Cc1ccc(-n2c(SCc3ccccc3F)nc3[nH]ncc3c2=O)cc1Cl,35µM*,-97%,x,x,u,u
O=C1C=C(N(CCO)Cc2ccccc2)c2ccccc2C1=O,x,10µM*,8.9µM*,-161%,27µM*,8.9µM*
O=C1C=C(Nc2cccc3cccnc23)c2ccccc2C1=O,14µM*,3.5µM*,x,x,-14%[2.22 µM],5µM*
CO[C@@H]1COC(=O)C/C=C\[C@H](C)COC(=O)[C@H](C)NC(=O)C/C=C\[C@H]1C,x,x,x,-4%[10 µM],x,x
Cc1nc2ccccc2n1/N=C/c1ccc([N+](=O)[O-])o1,i,-106%,x,x,u,11µM*
CCCOc1cc(C)c(S(=O)(=O)NC2CC(C)(C)NC(C)(C)C2)cc1C,i,11µM*,-10%,7%[10 µM],2%,u
CCCCn1cc(C(=O)c2cc(Br)ccc2O)cc(C#N)c1=O,u,-21%,16µM*,-54%,-17%,u
OCCCN=c1cc(-c2ccccc2)oc2ccc(Cl)cc12,i,-12%,6%,-14%,u,0%
SMILES,ATXN viability,HepG2 tox,HTT aggregate,HTT cytoprotect,ATXN2 expr inh,TGFb SMAD3 inh
COc1cc(OC)c2c(c1C(CCN1CCCC1)c1ccc(N(C)C)cc1)OC(=O)CC2c1ccc(N(C)C)cc1 (stereo unspecified),x,-26%,x,x,x,0%
O=c1[nH]c2[nH]c(=S)[nH]c(=S)c2[nH]1,x,x,x,-5%[10 µM],x,x
Cc1nc(NC(=O)/C=C/c2ccccc2)n[nH]1,i,16%,u,6%[10 µM],4%[11.3 µM],13µM*
CCOC(=O)c1ccc(N2C(=O)c3[nH]nc(-c4ccc(C)cc4)c3C2c2cccc(F)c2)cc1 (stereo unspecified),u,11µM*,x,x,u,u
O=C(Nc1cccc(C(F)(F)F)c1)C1Cc2c(-c3ccccc3)ccnc2O1 (stereo unspecified),i,-28%,x,x,u,u
CCCCCn1c(=N)n(CC(O)COc2ccccc2OC)c2ccccc21 (stereo unspecified),28µM*,-84%,-5%,-12%[10 µM],28µM*!,11µM*
NC(=O)Nc1ccc(Nc2ccccc2)cc1,i,-16%,-7%[9.22 µM],9%[10 µM],x,-26%
Cc1nn(Cc2ccc(C(=O)Nc3nc4c(C)cccc4s3)o2)c(C)c1Br,i,-4%,18µM*,-13%,-9%,2%
N/C(=N\OC(=O)c1cccc2ccccc12)c1ccccn1,u,-59%,-17%[9.22 µM],-21%[10 µM],6%,-12%
O=C(Nc1cc(S(=O)(=O)Nc2ccc(Cl)cc2)ccc1O)c1ccc(S(=O)(=O)N2CCCCCC2)cc1,i,-62%,1%,-9%[10 µM],-32%,u
Cc1ccc(-c2nc(SCCOc3ccccc3C)n3[nH]c(=O)cc3n2)cc1,u,-51%,x,x,u,11µM*
COC(=O)c1cc(CSc2nnc(NC3CCCCC3)s2)oc1C,i,-15%,28µM*,7%,-4%,1%
Cc1ccc(/C=C2/CNC/C(=C/c3ccc(C)cc3)C2=O)cc1,u,-51%,x,x,u,10µM*
CCC(C)[C@H]1COCCS(=O)(=O)N1Cc1ccc(Cl)cc1Cl (stereo partly specified),i,-32%,x,x,-9%,10µM*!
Cc1ccnc(NC(=O)c2ccc(OCC3CCCO3)cc2)c1 (stereo unspecified),i,-53%,x,x,5.6µM*,2%
CSc1ccc(C(=O)N2CCc3c(cnc(C)c3CNC(=O)c3cncs3)C2)cc1,i,x,x,x,x,x
O=C(COc1ccc(Cl)cc1)N/N=C/c1cccc2cccnc12,i,6%,x,x,25µM*,u
Cc1ccnc2cc(Cl)c(Cl)cc12,x,0%,x,x,x,-1%
O=C(Nc1ccc2nc3n(c(=O)c2c1)CCCC3)c1cc([N+](=O)[O-])ccc1F,x,-60%,14µM*,-10%[10 µM],25µM*,u

# Source: PubChem (National Center for Advancing Translational Sciences (NCATS))
